Reference: PubChem BioAssay
For some assays here: Results with a measured potency or affinity are listed apart. Calls of active or inactive are those of the source. Unless noted, the rule behind the calls is not given here. Residues, ends and D or L forms follow the SMILES beside them. *: point of attachment. Octanoyl = CCCCCCCC(=O)*

Tests used:
[1] = antimalarial activity against Dd2 strain (AID 2302;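 active = growth inhibition above 50% at the single 2 µM test dose, taken to imply half-maximal potency below 2 µM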;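 note: 0% = DMSO untreated growth and 100% = chloroquine plus artemisinin killed control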); settings: P. falciparum Dd2 in RBCs, LDH growth readout, 72 h; at 2 µM; hits give high values
[2] = human hepatoma cell viability loss – ATP luminescence, cytotoxicity control for P. falciparum antimalarial project, primary screen (AID 2303;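 active = inhibition above 50%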;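 note: 0% = DMSO wells and 100% = digitonin-killed cells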); settings: HepG2 viability, 24-48 h, at 10 µM, hits give high values
[3] = molecular target: L-lactate dehydrogenase (Plasmodium falciparum (isolate CDC / Honduras)) (UniProt Q27743); experiment: PfLDH activity inhibition – cell lysate, 3D7 strain, counter-screen for P. falciparum growth inhibition project (AID 2304);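 note: 0% = vehicle and 100% = reference inhibitor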; settings: P. falciparum 3D7 crude extract, LDH APAD/NBT absorbance; at 2 µM; hits give high values
[4] = inhibition of 3D7 malaria parasite growth – strain 3D7 (AID 2306);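 note: 0% = DMSO wells and 100% = chloroquine plus artemisinin control wells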; settings: P. falciparum 3D7 erythrocytic growth, LDH absorbance, 72 h; at 2 µM; hits give high values
[5] = molecular target: Calcium-dependent protein kinase 1 (Plasmodium falciparum (isolate 3D7)) (UniProt P62344); experiment: PfCDPK1 kinase inhibitors, biochemical, TCAMS library (AID 1159585; cut-off not given, nearly all actives have IC50 up to about 0.98 µM;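 note: inhibitors leave more ATP so luminescence rises with inhibition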); settings: recombinant PfCDPK1, Kinase-Glo ATP depletion luminescence
[6] = molecular target: Plasmodium falciparum protein kinase 6 (PK6, PF3D7_1337100) (UniProt Q8IDW1); experiment: PfPK6 kinase inhibitors, biochemical, TCAMS library (AID 1159586); settings: recombinant PfPK6, Kinase-Glo ATP depletion luminescence
[7] = molecular target: Protein kinase 7 (PK7), Plasmodium falciparum 3D7 (PF3D7_0213400) (UniProt Q7YTF7); experiment: inhibition of Plasmodium PK7 catalytic activity – biochemical, TCAMS antimalarial set, Kinase-Glo luminescence (AID 1159587); settings: recombinant PfPK7, Kinase-Glo ATP depletion luminescence
[8] = molecular target: Calcium-dependent protein kinase 4 (Plasmodium falciparum (isolate 3D7)) (UniProt Q8IBS5); experiment: PfCDPK4 kinase inhibitors, biochemical, TCAMS library (AID 1159588; cut-off not given, nearly all actives have IC50 up to about 0.91 µM); settings: recombinant PfCDPK4, Kinase-Glo ATP depletion luminescence
Sequence of Calcium-dependent protein kinase 4 (Plasmodium falciparum (isolate 3D7)) (Q8IBS5 whole entry, looked up): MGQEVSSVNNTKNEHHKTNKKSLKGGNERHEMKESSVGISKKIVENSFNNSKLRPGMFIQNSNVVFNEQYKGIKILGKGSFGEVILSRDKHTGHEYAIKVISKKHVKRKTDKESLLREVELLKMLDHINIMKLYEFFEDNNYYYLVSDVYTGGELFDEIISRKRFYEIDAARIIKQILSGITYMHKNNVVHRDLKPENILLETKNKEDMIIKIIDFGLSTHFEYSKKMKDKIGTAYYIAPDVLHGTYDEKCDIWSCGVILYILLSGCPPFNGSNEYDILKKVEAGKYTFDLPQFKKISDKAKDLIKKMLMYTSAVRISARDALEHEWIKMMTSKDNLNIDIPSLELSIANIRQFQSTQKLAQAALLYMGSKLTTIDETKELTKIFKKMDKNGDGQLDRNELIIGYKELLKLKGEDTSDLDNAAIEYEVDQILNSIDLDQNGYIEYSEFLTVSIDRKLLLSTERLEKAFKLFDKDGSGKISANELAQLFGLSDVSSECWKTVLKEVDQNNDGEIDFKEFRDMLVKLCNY

Sequence of Calcium-dependent protein kinase 1 (Plasmodium falciparum (isolate 3D7)) (P62344 whole entry, looked up): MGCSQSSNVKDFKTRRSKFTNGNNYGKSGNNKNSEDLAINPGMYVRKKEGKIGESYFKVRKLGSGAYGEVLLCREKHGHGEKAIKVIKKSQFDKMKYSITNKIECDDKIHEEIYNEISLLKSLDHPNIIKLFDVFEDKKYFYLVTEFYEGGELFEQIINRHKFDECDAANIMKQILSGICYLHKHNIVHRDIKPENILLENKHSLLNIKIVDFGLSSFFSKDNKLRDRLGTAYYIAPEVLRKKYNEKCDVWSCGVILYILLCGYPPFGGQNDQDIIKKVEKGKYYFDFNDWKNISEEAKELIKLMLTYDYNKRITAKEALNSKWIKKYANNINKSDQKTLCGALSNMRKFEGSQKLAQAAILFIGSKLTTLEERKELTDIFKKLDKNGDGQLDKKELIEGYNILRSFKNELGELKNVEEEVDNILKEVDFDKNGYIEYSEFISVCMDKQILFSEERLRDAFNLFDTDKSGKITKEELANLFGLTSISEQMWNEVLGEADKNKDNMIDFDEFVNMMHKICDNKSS
Sequence of L-lactate dehydrogenase (Plasmodium falciparum (isolate CDC / Honduras)) (Q27743 whole entry, looked up): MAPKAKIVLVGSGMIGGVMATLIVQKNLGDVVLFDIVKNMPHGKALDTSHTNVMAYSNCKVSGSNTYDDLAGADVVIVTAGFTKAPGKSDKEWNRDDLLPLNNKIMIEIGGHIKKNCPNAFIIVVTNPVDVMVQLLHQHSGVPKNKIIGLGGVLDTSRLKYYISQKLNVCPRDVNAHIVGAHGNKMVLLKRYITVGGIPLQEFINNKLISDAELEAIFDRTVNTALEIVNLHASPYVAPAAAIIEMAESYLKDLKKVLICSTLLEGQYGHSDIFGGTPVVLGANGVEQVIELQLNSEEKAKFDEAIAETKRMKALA
Sequence of Protein kinase 7 (PK7), Plasmodium falciparum 3D7 (PF3D7_0213400) (Q7YTF7 1-343): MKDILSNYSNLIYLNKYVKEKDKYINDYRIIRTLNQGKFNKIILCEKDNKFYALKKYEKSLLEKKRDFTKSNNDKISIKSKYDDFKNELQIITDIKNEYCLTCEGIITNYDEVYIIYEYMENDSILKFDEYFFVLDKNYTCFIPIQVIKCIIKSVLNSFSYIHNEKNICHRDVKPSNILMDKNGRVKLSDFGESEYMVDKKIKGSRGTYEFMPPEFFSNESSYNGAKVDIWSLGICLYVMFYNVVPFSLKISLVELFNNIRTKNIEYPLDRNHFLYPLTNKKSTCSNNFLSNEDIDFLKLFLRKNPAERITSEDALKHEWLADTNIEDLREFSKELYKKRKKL
Sequence of Plasmodium falciparum protein kinase 6 (PK6, PF3D7_1337100) (Q8IDW1 1-305): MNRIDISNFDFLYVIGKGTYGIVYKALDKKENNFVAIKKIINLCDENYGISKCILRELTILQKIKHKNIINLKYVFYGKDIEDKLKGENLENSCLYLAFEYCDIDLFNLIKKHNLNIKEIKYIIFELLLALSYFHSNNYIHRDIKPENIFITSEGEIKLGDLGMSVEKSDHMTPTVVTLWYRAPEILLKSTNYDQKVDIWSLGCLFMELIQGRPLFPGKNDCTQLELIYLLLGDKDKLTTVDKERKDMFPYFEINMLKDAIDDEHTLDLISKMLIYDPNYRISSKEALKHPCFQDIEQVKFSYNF

O=C(Nc1ccccc1)N(Cc1ccccc1-c1cccc(CNCCc2ccccc2)c1)C1CCN(Cc2ccccc2)CC1
active: growth inhibition [1] 59% | inhibition [2] 95% | growth inhibition [4] 100%
inactive: inhibition [3] 4% | outcome [5] | outcome [6] | outcome [7] | outcome [8]

C=CCc1cc(Br)ccc1OCCCOc1c(N)nc(N)nc1N
inactive: growth inhibition [1] 0% | inhibition [2] 47% | inhibition [3] 4% | outcome [5] | outcome [6] | outcome [7] | outcome [8]
active: growth inhibition [4] 92%

CCN(CC)CCN(Cc1ccc(-c2ccc(C(F)(F)F)cc2)cc1)C(=O)Cn1c(CCc2cc(F)c(F)c(F)c2)nc(=O)c2ccccc21
inactive: inhibition [2] 31% | inhibition [3] -4% | outcome [5] | outcome [6] | outcome [7] | outcome [8]
active: growth inhibition [1] 70% | growth inhibition [4] 101%

Cc1cccn2c(=O)c3cc(C(=O)NCc4cccnc4)c(=N)n(CCc4ccccc4)c3nc12
inactive: growth inhibition [1] 38% | inhibition [2] -2% | inhibition [3] -2% | outcome [5] | outcome [6] | outcome [7] | outcome [8]
active: growth inhibition [4] 99%

CC(C)NCc1ccc(-c2cccc(-c3nc4ccccc4[nH]3)c2)cc1
active: growth inhibition [4] 101%
inactive: growth inhibition [1] 34% | inhibition [2] 21% | inhibition [3] 0% | outcome [5] | outcome [6] | outcome [7] | outcome [8]

O=C(Nc1ccc(NC2=NCCN2)cc1)Nc1ccc(NC2=NCCN2)cc1
active: growth inhibition [1] 72% | growth inhibition [4] 88%
inactive: inhibition [2] -6% | inhibition [3] -1% | outcome [5] | outcome [6] | outcome [7] | outcome [8]

Cc1ccc2cc(NC(=O)c3cccc(C(=O)Nc4ccc5nc(C)ccc5c4)n3)ccc2n1
inactive: growth inhibition [1] 23% | inhibition [2] 21% | inhibition [3] 4% | outcome [5] | outcome [6] | outcome [7] | outcome [8]
active: growth inhibition [4] 92%

N#Cc1ccc(CNCCCCCCNCc2ccc(C#N)c3ccccc23)c2ccccc12
inactive: inhibition [3] -3% | outcome [5] | outcome [6] | outcome [7] | outcome [8]
active: growth inhibition [1] 96% | inhibition [2] 51% | growth inhibition [4] 102%

COc1cccc(NC(=O)Nc2ccc(Nc3nc(C)cc(N(C)C)n3)cc2)c1
active: growth inhibition [1] 100% | growth inhibition [4] 101%
inactive: inhibition [2] 14% | inhibition [3] 5% | outcome [5] | outcome [6] | outcome [7] | outcome [8]

COC(=O)CCn1c(C2CCN(CC3CCC(NC(=O)/C=C/c4ccc(Cl)c(Cl)c4)CC3)CC2)nc2ccccc21 (stereo not given)
inactive: growth inhibition [1] 10% | inhibition [2] 14% | inhibition [3] -2% | outcome [5] | outcome [6] | outcome [7] | outcome [8]
active: growth inhibition [4] 94%

O=C(Nc1nc(-c2ccccn2)cs1)c1ccc(Br)s1
inactive: inhibition [2] 40% | inhibition [3] 7% | outcome [5] | outcome [6] | outcome [7] | outcome [8]
active: growth inhibition [1] 84% | growth inhibition [4] 96%

CCc1sc(-c2cc(Cl)ccc2OC)nc1C(=O)NCCN1CCCCC1
inactive: growth inhibition [1] 28% | inhibition [2] 3% | inhibition [3] 2% | outcome [5] | outcome [6] | outcome [7] | outcome [8]
active: growth inhibition [4] 100%

C[C@H](Cc1ccc(OCCCCCOc2ccc(C[C@@H](C)NC[C@H](O)c3cccc(Cl)c3)cc2)cc1)NC[C@H](O)c1cccc(Cl)c1
inactive: inhibition [3] -1% | outcome [5] | outcome [6] | outcome [7] | outcome [8]
active: growth inhibition [1] 101% | inhibition [2] 99% | growth inhibition [4] 99%

CCc1c[nH]c2c(N3CCCC3=O)cc(C(=O)N[C@@H](Cc3ccccc3)[C@H](O)CNC(C)(C)c3cccc(C(F)(F)F)c3)cc12
active: growth inhibition [1] 99% | growth inhibition [4] 98%
inactive: inhibition [2] 10% | inhibition [3] 1% | outcome [5] | outcome [6] | outcome [7] | outcome [8]

CN(C)CCCN(C)c1cccc2c1nc(-c1cccnc1)n2CCNCc1ccccc1
inactive: inhibition [2] 4% | inhibition [3] 4% | outcome [5] | outcome [6] | outcome [7] | outcome [8]
active: growth inhibition [1] 88% | growth inhibition [4] 89%

CC(C)N1CCC(N(Cc2ccc(-c3ccc(C(F)(F)F)cc3)cc2)C(=O)Cn2c(CCc3cccc(F)c3F)cc(=O)c3ccccc32)CC1
inactive: inhibition [3] -6% | outcome [5] | outcome [6] | outcome [7] | outcome [8]
active: growth inhibition [1] 73% | inhibition [2] 50% | growth inhibition [4] 99%

CC(Cc1ccc(COc2ccc(CC(CO)NCCc3cccc(Cl)c3)cc2)cc1)NCCc1cccc(Cl)c1 (stereo not given)
inactive: inhibition [3] 5% | outcome [5] | outcome [6] | outcome [7] | outcome [8]
active: growth inhibition [1] 86% | inhibition [2] 99% | growth inhibition [4] 101%

N/C(=N/C(=NCCCCCCN=C(/N=C(/N)Nc1ccc(Cl)cc1)N1CCOCC1)N1CCOCC1)Nc1ccc(Cl)cc1
active: growth inhibition [1] 91% | growth inhibition [4] 93%
inactive: inhibition [2] -11% | inhibition [3] 2% | outcome [5] | outcome [6] | outcome [7] | outcome [8]

CC(=O)c1cccc2cc(C(=O)NC3CCC(CCN4CCc5ccc(C#N)cc5C4)CC3)[nH]c12 (stereo not given)
inactive: growth inhibition [1] 17% | inhibition [2] 12% | inhibition [3] -4% | outcome [5] | outcome [6] | outcome [7] | outcome [8]
active: growth inhibition [4] 100%

CN(C)CCOc1cc(NC(=O)Nc2ccc(Oc3ccccc3)cc2)ccc1I
inactive: growth inhibition [1] 4% | inhibition [2] 13% | inhibition [3] 4% | outcome [5] | outcome [6] | outcome [7] | outcome [8]
active: growth inhibition [4] 89%

c1ccc2cc(CNCCCN3CCN(CCCNCc4ccc5ccccc5c4)CC3)ccc2c1
inactive: inhibition [3] 2% | outcome [5] | outcome [6] | outcome [7] | outcome [8]
active: growth inhibition [1] 65% | inhibition [2] 60% | growth inhibition [4] 100%

CSc1ccc(CN2CCC(NC(=O)c3ccc(-c4cccc(C(F)(F)F)c4)s3)CC2)cc1
active: inhibition [2] 68% | growth inhibition [4] 90%
inactive: growth inhibition [1] 9% | inhibition [3] -2% | outcome [5] | outcome [6] | outcome [7] | outcome [8]

O=c1[nH]c(Cc2ccccc2)nc2ccc(Cl)cc12
inactive: inhibition [2] 13% | inhibition [3] 3% | outcome [5] | outcome [6] | outcome [7] | outcome [8]
active: growth inhibition [1] 76% | growth inhibition [4] 92%

Cc1ccc(C)c(Cn2c(N3CCC(C(=O)NCc4cccs4)CC3)nc3ccccc32)c1
active: growth inhibition [1] 73% | growth inhibition [4] 89%
inactive: inhibition [2] -2% | inhibition [3] -6% | outcome [5] | outcome [6] | outcome [7] | outcome [8]

Oc1ccc(CCNc2nc(NCc3ccc4cc(Cl)ccc4c3)nc(N3CCNCC3)n2)cc1
active: growth inhibition [4] 92%
inactive: growth inhibition [1] 38% | inhibition [2] 14% | inhibition [3] -3% | outcome [5] | outcome [6] | outcome [7] | outcome [8]

Cc1c(CCc2cccc(F)c2F)[nH]c2ccccc2c1=O
active: growth inhibition [1] 90% | growth inhibition [4] 91%
inactive: inhibition [2] 41% | inhibition [3] 2% | outcome [5] | outcome [6] | outcome [7] | outcome [8]

OC(CNc1ccnc(Nc2ccccc2)n1)c1ccc(C(F)(F)F)cc1 (stereo not given)
active: growth inhibition [4] 101%
inactive: growth inhibition [1] 39% | inhibition [2] 3% | inhibition [3] -2% | outcome [5] | outcome [6] | outcome [7] | outcome [8]

O=C(Nc1ccccc1F)NC1CCN(c2ccnc(Nc3ccc(F)cc3)n2)CC1
active: growth inhibition [1] 63% | growth inhibition [4] 99%
inactive: inhibition [2] 13% | inhibition [3] -4% | outcome [5] | outcome [6] | outcome [7] | outcome [8]

CS(=O)(=O)Nc1ccc2[nH]cc(C3CCN(CCCCCNC(=O)/C=C/c4ccc(Cl)c(Cl)c4)CC3)c2c1
inactive: growth inhibition [1] 0% | inhibition [2] 1% | inhibition [3] 5% | outcome [5] | outcome [6] | outcome [7] | outcome [8]
active: growth inhibition [4] 101%

Cc1nc(-c2cccc(Nc3nccc(NCC(O)c4ccc(C(F)(F)F)cc4)n3)c2)cs1 (stereo not given)
inactive: inhibition [2] 33% | inhibition [3] 4% | outcome [5] | outcome [6] | outcome [7] | outcome [8]
active: growth inhibition [1] 99% | growth inhibition [4] 100%

CC(C)N1CCC(N(Cc2ccc(-c3ccc(C(F)(F)F)cc3)cc2)C(=O)Cn2c(CCc3cccc(F)c3F)cc(=O)c3c2CCC3)CC1
active: growth inhibition [1] 62% | growth inhibition [4] 100%
inactive: inhibition [2] 30% | inhibition [3] -7% | outcome [5] | outcome [6] | outcome [7] | outcome [8]

Cc1cccc(Cn2c(Cc3ccccc3)nnc2Sc2ccc([N+](=O)[O-])c(C#N)c2)c1
active: growth inhibition [4] 91%
inactive: growth inhibition [1] 3% | inhibition [2] 17% | inhibition [3] -2% | outcome [5] | outcome [6] | outcome [7] | outcome [8]

CCCCCCCC(=O)N[C@@H](Cc1ccccc1)C(=O)N[C@H](C(=O)O)C(C)C (Octanoyl-Phe-Val-OH)
active: growth inhibition [4] 89%
inactive: growth inhibition [1] -7% | inhibition [2] -8% | inhibition [3] 2% | outcome [5] | outcome [6] | outcome [7] | outcome [8]

Cn1c(NC(=O)C2CCCN(C(=O)c3ccc(O)c(-c4ccc(Cl)c(Cl)c4)c3)C2)nc2ccccc21 (stereo not given)
active: growth inhibition [1] 99% | growth inhibition [4] 98%
inactive: inhibition [2] 0% | inhibition [3] -3% | outcome [5] | outcome [6] | outcome [7] | outcome [8]

CC(C)C1C(O)=C(c2ccc3ccccc3c2)C(=O)N1CC1CCCCC1 (stereo not given)
active: growth inhibition [4] 84%
inactive: growth inhibition [1] 43% | inhibition [2] 11% | inhibition [3] -3% | outcome [5] | outcome [6] | outcome [7] | outcome [8]

CS(=O)(=O)c1ccc(CNCc2ccc(-c3cccc(-c4nc5ccc(F)cc5[nH]4)c3)cc2)cc1
active: growth inhibition [1] 74% | growth inhibition [4] 102%
inactive: inhibition [2] 33% | inhibition [3] -5% | outcome [5] | outcome [6] | outcome [7] | outcome [8]

Cc1cc(N[C@@H](Cc2ccccc2)C(=O)NCCOc2ccccc2)nc(NCCc2ccccn2)n1
active: growth inhibition [4] 92%
inactive: growth inhibition [1] 42% | inhibition [2] 12% | inhibition [3] -2% | outcome [5] | outcome [6] | outcome [7] | outcome [8]

O=C(CC(=O)Nc1cc(Cl)cc(Cl)c1)Nc1cc(Cl)cc(Cl)c1
active: growth inhibition [1] 96% | growth inhibition [4] 95%
inactive: inhibition [2] -4% | inhibition [3] -2% | outcome [5] | outcome [6] | outcome [7] | outcome [8]

COc1ccc(OC)c2c1CCN(C)C2Cc1cccc2ccccc12 (stereo not given)
active: growth inhibition [1] 79% | growth inhibition [4] 91%
inactive: inhibition [2] 13% | inhibition [3] 7% | outcome [5] | outcome [6] | outcome [7] | outcome [8]

O=C(Nc1cccc(-c2ccc(-c3nc4ccc(C(F)(F)F)cc4[nH]3)s2)c1)c1cccnc1
inactive: inhibition [3] -3% | outcome [5] | outcome [6] | outcome [7] | outcome [8]
active: growth inhibition [1] 99% | inhibition [2] 74% | growth inhibition [4] 101%
